Test results taken from PubChem BioAssay (Tox21).
Results filed as inconclusive are left out. Active and inactive are the calls of the source. The call rests on the fitted dose curve; in most records, active means well fitted cell-killing curve with a large enough effect in the repeat runs; inconclusive means weak or mixed curves, or effect the other way; inactive means no such curve, though single readings can be large or run the other way.

Assay: qHTS assay to identify small molecule antagonists of the glucocorticoid receptor (GR) signaling pathway - cell viability counter screen (AID 720693); further: nearly all actives have a fitted effect of over 55% in size
Details: GR-bla HeLa viability, CellTiter-Glo luminescence, 18 h, with 5 nM dexamethasone present; series mostly up to 58.5 µM
Description: National Center for Advancing Translational Sciences [NCATS]
NIH Chemical Genomics Center [NCGC]
U.S. Environmental Protection Agency [EPA]
National Institutes of Environmental Health Sciences [NIEHS]
National Toxicology Program [NTP]
U.S. Food and Drug Administration [FDA]
The Glucocorticoid receptor (GR) is one of the members of the nuclear receptor family of ligand-dependent transcription factors. GR plays a critical role in carbohydrate, protein and lipid metabolisms and programmed cell death. CellSensor GR-bla HeLa cell line (Invitrogen) contains a beta-lactamase reporter gene under the control of the glucocorticoid response element stably integrated into HeLa cells, a cervical cancer cell line that expresses glucocorticoid receptor. The activation of the reporter gene under culture conditions can be detected by fluorescence intensity. This cell line has been used to screen the Tox21 10K compound library and to identify the compounds that inhibit the GR signaling. The cytotoxicity of the Tox21 compound library against the GR-bla HeLa cell line was tested in parallel by measuring the cell viability using CellTiter-Glo assay in the same wells.
Tox21 Assay Protocol Summary:
The GR-bla HeLa cells were dispensed at 1500 cells/5 ul/well in 1536-well black wall/clear bottom plates using a Multidrop Combi (ThermoFisher Scientific, Waltham, MA) dispenser. After the assay plates were incubated at a 37 C/5% CO2 incubator for 4 hours, 23 nL of compounds dissolved in DMSO, positive controls or DMSO only was transferred to the assay plate by a pintool station (Kalypsys, San Diego, CA), followed by addition of 1 uL of dexamethasone (5 nM, final concentration in the well). The plates were incubated at 37 C for 18 hours. After 1 uL of LiveBLAzerTM B/G FRET substrate was added using a Flying Reagent Dispenser (Aurora Discovery, San Diego, CA), the plates were incubated at room temperature (RT) for 2 hours, and fluorescence intensity was measured by an Envision plate reader (PerkinElmer, Shelton, CT). After measurement of bla assay, 3 ul CellTiter-Glo (Promega, Madison, WI) was added to measure the cytotoxicity and the plates were then incubated at RT for 30 min. The luminescence was measured using a ViewLux (Perkin Elmer) plate reader.
On the % scale 0 is the no-effect control and ±100 the full control effect.

SMILES | outcome | viability change, negative = cytotoxic
CCOC(=O)[C@H](CCc1ccccc1)N[C@H]1CS[C@H](c2cccs2)CN(CC(=O)O)C1=O | inactive | 
Cc1ccc(S(=O)(=O)NC(=O)NN2CC3CCCC3C2)cc1 (stereo not given) | inactive | 
O=C1CC2(CCCC2)CC(=O)N1CCNCC1COc2ccccc2O1 (stereo not given) | inactive | 
CC(=O)Nc1ccc(OCCOCCOc2ccc(NC(C)=O)cc2)cc1 | inactive | 
CCc1ccc(CC)cc1 | inactive | 
O=P(O)(O)C(O)(Cc1cccnc1)P(=O)(O)O | inactive | 
C=CCn1cc[n+](C)c1 | inactive | 
CC(C)(O)CCCC1=CCC(C=O)CC1 (stereo not given) | inactive | 
CC1(C)C(=O)C(C)(C)C1=O | inactive | 
C=C(C)C(=O)OCCOC1CC2CC1C1C=CCC21 (stereo not given) | inactive | 
CC(=O)Oc1ccc(C(C)=O)cc1 | inactive | 
CCCC(=O)OC | inactive | 
C=CCCCCCCCCOC(C)=O | inactive | 
C=C(C)C(=O)OCCCC | inactive | 
Cc1ccc(O)c([N+](=O)[O-])c1 | inactive | 
CCCCCCCCC1CO1 (stereo not given) | inactive | 
CC(C)(C)OC(=O)c1ccccc1C(=O)O | inactive | 
N#CC1(N)CCCCC1 | inactive | 
c1cc2ccc3ccc4ccc5cccc6c(c1)c2c3c4c56 |  | -5.31% [at 3.15 µM] (inactive)
CC(=O)OC1CCC(C(C)(C)C)CC1 (stereo not given) | inactive | 

SMILES | outcome | viability change, negative = cytotoxic
CCCC(=O)C(CC)Sc1ccoc1C (stereo not given) | inactive | 
CCCCN(CCCC)CCCCCCN(CCCC)CCCC | inactive | 
Cc1cc(C)c(C)c(C)c1 | inactive | 
C[C@@H]1NC(=O)[C@@H](N)CNC(=O)[C@H](C2CCNC(N)=N2)NC(=O)/C(=C/NC(N)=O)NC(=O)[C@H](CNC(=O)C[C@@H](N)CCCN)NC1=O (stereo not given in full) | inactive | 
CN1CCN(C(=O)C2CCCCC2)CC1 | inactive | 
COc1ccc(Cl)cc1C | inactive | 
CCCCCCCCS(=O)(=O)O | inactive | 
CC12CCCC=C1C(=O)OC2=O (stereo not given) | inactive | 
CCCCC(CC)COC(=O)CC#N (stereo not given) | inactive | 
CCCC(C)C(O)CC (stereo not given) | inactive | 
NC[C@H]1O[C@H](O[C@H]2[C@H](O)[C@@H](O[C@H]3O[C@H](CO)[C@@H](O)[C@H](N)[C@H]3O)[C@H](N)C[C@@H]2N)[C@H](N)[C@@H](O)[C@@H]1O | inactive | 
CCN1CCN(C(=O)N[C@@H](C(=O)N[C@@H]2C(=O)N3C(C(=O)O)=C(CSc4nnnn4C)CS[C@H]23)c2ccc(O)cc2)C(=O)C1=O | inactive | 
CCCCN1C(=O)c2ccccc2C1=O | inactive | 
COc1ccc2cc(CCC(C)=O)ccc2c1 | inactive | 
N[C@H]1C(O)O[C@H](CO)[C@@H](O)[C@@H]1O (stereo not given in full) | inactive | 
CCCCN=C(N)N=C(N)N | inactive | 
O=C[C@@H](O)[C@H](O)[C@H](O)CO | inactive | 
CCc1ncc(C)[nH]1 | inactive | 
Cc1cc(C)c(N)c(Cl)c1 | inactive | 
CC(C)=CCC/C(C)=C\C#N | inactive | 
